± gives the standard deviation of the averaged measurements. Of roughly 6,500 targets only a part is listed; those with the largest changes were picked by preference.
Compound: Nc1ncnc2c1ncn2[C@@H]1O[C@H](COP(=O)(O)OP(=O)(O)OP(=O)(O)O)[C@@H](O)[C@H]1O [adenosine triphosphate]
Experiment: NP40-soluble protein abundance relative to vehicle (solubility fold change) (ratio); higher = more soluble protein in presence of ATP
Outline: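 In three independent experiments, Jurkat crude lysate made by Dounce homogenisation was treated for 10 min at room temperature and then 3 min at 37 °C with eight concentrations ranging from 0.1 to 10 mM. It was then solubilised with 0.8% NP40 plus benzonase for 60 min at 4 °C and ultracentrifuged. The supernatant was TMT-labelled for LC-MS/MS, and each value is the fold change against the detergent-processed vehicle for the same replicate, using vsn-normalised intensities.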

Sequence of UniProt Q13158 (Q13158 whole entry): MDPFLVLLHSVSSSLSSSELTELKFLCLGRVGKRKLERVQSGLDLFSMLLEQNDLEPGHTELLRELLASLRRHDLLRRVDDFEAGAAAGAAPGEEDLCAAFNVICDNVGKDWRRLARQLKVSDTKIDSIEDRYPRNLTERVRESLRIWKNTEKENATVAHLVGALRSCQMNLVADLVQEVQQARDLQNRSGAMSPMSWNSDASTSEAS
Sequence of UniProt Q86X83 (Q86X83 whole entry): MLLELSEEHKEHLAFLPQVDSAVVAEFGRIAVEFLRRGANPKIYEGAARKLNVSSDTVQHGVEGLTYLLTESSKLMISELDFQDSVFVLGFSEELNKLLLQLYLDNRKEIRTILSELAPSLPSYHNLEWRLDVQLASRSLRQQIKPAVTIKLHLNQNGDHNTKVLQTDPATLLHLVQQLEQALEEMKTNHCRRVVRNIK
Sequence of UniProt Q8IY47 (Q8IY47 whole entry): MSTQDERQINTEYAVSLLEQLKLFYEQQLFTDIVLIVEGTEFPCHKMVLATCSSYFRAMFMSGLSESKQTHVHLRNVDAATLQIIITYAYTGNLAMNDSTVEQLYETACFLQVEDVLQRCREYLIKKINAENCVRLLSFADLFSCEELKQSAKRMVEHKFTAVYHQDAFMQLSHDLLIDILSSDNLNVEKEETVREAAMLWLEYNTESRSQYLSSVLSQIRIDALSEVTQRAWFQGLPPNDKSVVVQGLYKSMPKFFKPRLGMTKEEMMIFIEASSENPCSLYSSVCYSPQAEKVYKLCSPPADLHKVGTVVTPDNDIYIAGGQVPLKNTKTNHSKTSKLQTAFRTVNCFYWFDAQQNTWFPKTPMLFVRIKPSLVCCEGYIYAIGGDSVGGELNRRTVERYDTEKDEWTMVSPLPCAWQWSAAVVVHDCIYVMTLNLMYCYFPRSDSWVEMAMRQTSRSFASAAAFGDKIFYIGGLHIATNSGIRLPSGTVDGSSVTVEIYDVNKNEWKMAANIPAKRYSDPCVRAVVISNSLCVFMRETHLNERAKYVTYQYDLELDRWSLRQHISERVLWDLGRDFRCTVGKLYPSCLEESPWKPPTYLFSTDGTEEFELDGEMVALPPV
Sequence of UniProt Q86Y01 (Q86Y01 whole entry): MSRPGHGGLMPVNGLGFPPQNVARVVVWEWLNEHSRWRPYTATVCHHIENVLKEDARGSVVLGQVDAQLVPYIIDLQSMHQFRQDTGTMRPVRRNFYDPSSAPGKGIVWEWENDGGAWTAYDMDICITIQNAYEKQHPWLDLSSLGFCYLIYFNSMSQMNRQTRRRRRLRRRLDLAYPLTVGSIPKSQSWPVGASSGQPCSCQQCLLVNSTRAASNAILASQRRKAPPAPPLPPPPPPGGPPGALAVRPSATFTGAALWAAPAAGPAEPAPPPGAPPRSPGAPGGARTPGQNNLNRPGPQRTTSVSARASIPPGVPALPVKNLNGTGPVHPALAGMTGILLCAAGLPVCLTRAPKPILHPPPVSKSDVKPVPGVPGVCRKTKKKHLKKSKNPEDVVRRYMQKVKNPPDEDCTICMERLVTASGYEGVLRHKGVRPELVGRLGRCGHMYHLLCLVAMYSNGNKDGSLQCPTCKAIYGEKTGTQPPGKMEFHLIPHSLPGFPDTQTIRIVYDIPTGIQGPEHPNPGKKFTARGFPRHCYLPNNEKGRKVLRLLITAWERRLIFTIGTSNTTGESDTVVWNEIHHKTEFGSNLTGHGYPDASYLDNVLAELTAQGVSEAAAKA
Sequence of UniProt Q13769 (Q13769 whole entry): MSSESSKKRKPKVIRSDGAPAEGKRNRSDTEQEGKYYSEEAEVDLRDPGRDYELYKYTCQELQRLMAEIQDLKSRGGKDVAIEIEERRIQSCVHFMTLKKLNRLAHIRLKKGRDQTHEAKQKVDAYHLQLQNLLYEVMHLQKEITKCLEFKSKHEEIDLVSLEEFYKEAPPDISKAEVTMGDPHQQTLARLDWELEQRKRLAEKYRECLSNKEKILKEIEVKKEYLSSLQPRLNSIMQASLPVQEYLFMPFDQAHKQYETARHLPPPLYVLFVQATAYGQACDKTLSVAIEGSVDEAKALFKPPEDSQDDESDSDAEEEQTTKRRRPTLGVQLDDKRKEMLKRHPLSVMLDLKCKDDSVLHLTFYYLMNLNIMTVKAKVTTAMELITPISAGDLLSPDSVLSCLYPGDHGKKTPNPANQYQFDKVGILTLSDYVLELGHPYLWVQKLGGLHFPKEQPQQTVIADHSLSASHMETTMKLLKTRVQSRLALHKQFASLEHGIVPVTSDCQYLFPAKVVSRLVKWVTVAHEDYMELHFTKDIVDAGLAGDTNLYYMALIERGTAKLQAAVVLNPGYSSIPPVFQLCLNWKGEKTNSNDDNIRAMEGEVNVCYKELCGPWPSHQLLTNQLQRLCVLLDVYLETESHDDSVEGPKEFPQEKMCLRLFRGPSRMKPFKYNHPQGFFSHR
Sequence of UniProt Q6IC98 (Q6IC98 whole entry): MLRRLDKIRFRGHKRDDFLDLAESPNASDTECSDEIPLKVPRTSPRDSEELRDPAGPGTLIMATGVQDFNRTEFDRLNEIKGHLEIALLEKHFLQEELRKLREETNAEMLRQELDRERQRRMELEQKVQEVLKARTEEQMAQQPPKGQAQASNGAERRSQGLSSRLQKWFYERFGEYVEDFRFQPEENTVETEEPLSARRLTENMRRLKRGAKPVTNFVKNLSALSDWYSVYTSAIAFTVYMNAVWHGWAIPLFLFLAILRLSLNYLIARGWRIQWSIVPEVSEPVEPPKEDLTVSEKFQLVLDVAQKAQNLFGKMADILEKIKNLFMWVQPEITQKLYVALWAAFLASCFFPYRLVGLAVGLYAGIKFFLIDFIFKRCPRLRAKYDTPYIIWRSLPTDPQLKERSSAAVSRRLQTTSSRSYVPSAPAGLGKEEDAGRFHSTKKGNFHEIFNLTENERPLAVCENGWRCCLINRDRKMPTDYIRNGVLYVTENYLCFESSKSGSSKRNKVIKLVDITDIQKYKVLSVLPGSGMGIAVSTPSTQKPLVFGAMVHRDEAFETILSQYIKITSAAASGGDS
Sequence of UniProt Q8IUD2 (Q8IUD2 whole entry, one chain of several): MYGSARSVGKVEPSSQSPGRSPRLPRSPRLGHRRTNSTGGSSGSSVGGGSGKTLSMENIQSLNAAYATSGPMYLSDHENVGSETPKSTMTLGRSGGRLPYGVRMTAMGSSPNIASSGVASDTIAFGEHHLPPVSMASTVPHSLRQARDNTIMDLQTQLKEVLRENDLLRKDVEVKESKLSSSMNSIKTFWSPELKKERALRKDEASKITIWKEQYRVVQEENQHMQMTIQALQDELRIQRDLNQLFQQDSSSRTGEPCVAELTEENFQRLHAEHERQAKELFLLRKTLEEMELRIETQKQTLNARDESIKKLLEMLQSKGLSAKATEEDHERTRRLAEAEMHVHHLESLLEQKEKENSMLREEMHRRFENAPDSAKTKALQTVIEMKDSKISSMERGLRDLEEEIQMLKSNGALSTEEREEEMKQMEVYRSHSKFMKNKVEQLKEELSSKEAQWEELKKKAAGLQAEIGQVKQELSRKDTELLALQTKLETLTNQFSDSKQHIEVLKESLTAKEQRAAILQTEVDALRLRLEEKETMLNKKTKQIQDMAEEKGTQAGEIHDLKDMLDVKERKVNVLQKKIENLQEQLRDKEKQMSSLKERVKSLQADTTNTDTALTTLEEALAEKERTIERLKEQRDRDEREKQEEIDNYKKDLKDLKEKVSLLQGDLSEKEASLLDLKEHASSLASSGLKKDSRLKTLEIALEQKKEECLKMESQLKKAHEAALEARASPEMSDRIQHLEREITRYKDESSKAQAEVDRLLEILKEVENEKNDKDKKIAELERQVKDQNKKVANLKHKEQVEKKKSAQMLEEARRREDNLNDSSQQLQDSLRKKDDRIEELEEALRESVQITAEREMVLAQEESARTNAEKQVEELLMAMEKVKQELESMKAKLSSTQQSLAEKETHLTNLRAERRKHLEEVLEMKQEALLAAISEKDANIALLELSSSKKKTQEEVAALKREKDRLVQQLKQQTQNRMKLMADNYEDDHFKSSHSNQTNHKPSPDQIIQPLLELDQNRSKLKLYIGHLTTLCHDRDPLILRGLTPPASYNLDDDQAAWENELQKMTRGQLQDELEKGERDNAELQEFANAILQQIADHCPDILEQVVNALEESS
Sequence of UniProt Q15036 (Q15036 whole entry): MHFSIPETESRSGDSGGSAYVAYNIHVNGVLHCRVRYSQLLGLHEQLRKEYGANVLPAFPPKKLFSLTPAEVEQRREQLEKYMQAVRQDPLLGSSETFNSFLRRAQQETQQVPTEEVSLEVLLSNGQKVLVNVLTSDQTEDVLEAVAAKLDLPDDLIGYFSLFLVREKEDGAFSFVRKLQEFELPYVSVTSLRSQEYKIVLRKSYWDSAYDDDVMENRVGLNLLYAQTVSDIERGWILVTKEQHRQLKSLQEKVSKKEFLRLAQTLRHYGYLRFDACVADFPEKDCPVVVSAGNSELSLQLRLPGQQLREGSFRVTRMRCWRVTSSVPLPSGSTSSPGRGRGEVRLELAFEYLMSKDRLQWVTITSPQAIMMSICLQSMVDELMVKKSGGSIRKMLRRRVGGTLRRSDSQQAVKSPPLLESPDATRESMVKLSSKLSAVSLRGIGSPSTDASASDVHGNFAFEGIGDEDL
Sequence of UniProt Q8IWE4 (Q8IWE4 whole entry): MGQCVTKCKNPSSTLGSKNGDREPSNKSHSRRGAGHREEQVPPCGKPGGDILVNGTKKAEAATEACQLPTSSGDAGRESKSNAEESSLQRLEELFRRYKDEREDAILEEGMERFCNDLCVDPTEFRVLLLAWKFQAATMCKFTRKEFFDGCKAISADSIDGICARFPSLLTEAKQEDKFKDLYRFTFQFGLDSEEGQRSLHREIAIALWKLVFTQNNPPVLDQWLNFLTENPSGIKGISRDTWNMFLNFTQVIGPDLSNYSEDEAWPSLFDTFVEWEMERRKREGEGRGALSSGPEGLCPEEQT
Sequence of UniProt Q15819 (Q15819 whole entry): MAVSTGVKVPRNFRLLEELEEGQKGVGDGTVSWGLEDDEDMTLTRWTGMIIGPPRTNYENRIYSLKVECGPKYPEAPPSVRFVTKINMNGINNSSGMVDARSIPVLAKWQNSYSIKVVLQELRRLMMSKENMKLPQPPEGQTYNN

Target	NP40-soluble protein abundance (concentration: 1mM)	NP40-soluble protein abundance (concentration: 2mM)	NP40-soluble protein abundance (concentration: 4mM)	NP40-soluble protein abundance (concentration: 6mM)	NP40-soluble protein abundance (concentration: 8mM)	NP40-soluble protein abundance (concentration: 10mM)
DHX9 (UniProt Q08211)	1.24 ± 0.071	1.29 ± 0.043	1.49 ± 0.03	1.55 ± 0.024	1.88 ± 0.091	1.95 ± 0.15
UniProt Q13247|Q13247-3	1.84 ± 0.25	1.98 ± 0.19	2 ± 0.21	2.28 ± 0.23	2.17 ± 0.17	2.15 ± 0.25
KBTBD2 (UniProt Q8IY47)	1.14 ± 0.13	1.11 ± 0.027	1.15 ± 0.07	1.05 ± 0.044	1.16 ± 0.13	1.08 ± 0.026
ZNF579 (UniProt Q8NAF0)	0.954 ± 0.03	1.06 ± 0.12	0.945 ± 0.016	0.936 ± 0.073	0.901 ± 0.045	0.887 ± 0.1
TOMM20 (UniProt Q15388)	0.921 ± 0.086	0.896 ± 0.044	0.903 ± 0.11	0.886 ± 0.041	0.8947 ± 0.0073	0.803 ± 0.21
GRAMD4 (UniProt Q6IC98)	1.01 ± 0.02	0.998 ± 0.02	0.994 ± 0.035	1.02 ± 0.031	1.02 ± 0.025	1.01 ± 0.02
DCUN1D3 (UniProt Q8IWE4)	0.923 ± 0.038	0.949 ± 0.049	0.998 ± 0.035	0.92 ± 0.034	0.931 ± 0.039	0.866 ± 0.11
UBE2V2 (UniProt Q15819)	0.932 ± 0.018	0.904 ± 0.027	0.9 ± 0.045	0.922 ± 0.032	0.885 ± 0.035	0.853 ± 0.028
UniProt Q6NW34|Q6NW34-2	0.863 ± 0.078	0.831 ± 0.11	0.792 ± 0.15	0.892 ± 0.11	0.84 ± 0.14	0.785 ± 0.21
UniProt Q8WU79|A0A087WV97|Q8WU79-2|Q8WU79-3	0.891 ± 0.067	0.924 ± 0.024	0.869 ± 0.011	0.975 ± 0.047	0.839 ± 0.017	0.872 ± 0.032
PPIG (UniProt Q13427)	1.61 ± 0.22	1.69 ± 0.27	1.78 ± 0.32	1.99 ± 0.49	1.85 ± 0.43	1.95 ± 0.46
UniProt Q70Z53	0.931 ± 0.015	0.927 ± 0.028	0.919 ± 0.011	0.922 ± 0.066	0.933 ± 0.058	0.936 ± 0.013
UniProt Q10567|Q10567-2|Q10567-3	0.9721 ± 0.0088	0.973 ± 0.015	0.922 ± 0.022	0.964 ± 0.013	0.951 ± 0.0014	0.934 ± 0.024
UniProt Q8IUD2|X6RLX0	0.979 ± 0.037	0.985 ± 0.025	0.997 ± 0.025	1.01 ± 0.014	0.988 ± 0.027	0.997 ± 0.025
UniProt Q32P28|Q32P28-3|Q32P28-4	1.13 ± 0.023	1.15 ± 0.025	1.2 ± 0.077	1.19 ± 0.043	1.22 ± 0.051	1.198 ± 0.0094
UniProt Q5T200|Q5T200-2	1.04 ± 0.057	1.1 ± 0.056	1.15 ± 0.077	1.22 ± 0.094	1.21 ± 0.086	1.29 ± 0.093
UniProt Q8N766|Q8N766-3	0.974 ± 0.082	0.977 ± 0.065	0.982 ± 0.056	0.878 ± 0.1	0.934 ± 0.013	0.977 ± 0.052
UniProt Q86Y01	0.964 ± 0.033	1.05 ± 0.022	1.12 ± 0.065	1.05 ± 0.088	1.09 ± 0.012	1.15 ± 0.1
THOC7 (UniProt Q6I9Y2)	1.4 ± 0.11	1.5 ± 0.15	1.73 ± 0.19	1.95 ± 0.38	2.12 ± 0.2	2.03 ± 0.26
UniProt Q14677|Q14677-3	1.04 ± 0.042	1.05 ± 0.02	1.04 ± 0.028	1.11 ± 0.027	1.07 ± 0.033	1.09 ± 0.055
UniProt Q8NI08-2	0.989 ± 0.064	1.03 ± 0.032	1.01 ± 0.016	1.02 ± 0.022	0.989 ± 0.039	0.993 ± 0.024
LARP1 (UniProt Q6PKG0)	0.939 ± 0.062	0.988 ± 0.065	1.06 ± 0.059	1.2 ± 0.069	1.22 ± 0.043	1.33 ± 0.065
UniProt Q8N3X1|Q8N3X1-2	1.01 ± 0.026	1.11 ± 0.013	1.29 ± 0.042	1.57 ± 0.027	1.72 ± 0.08	1.9 ± 0.082
THOC5 (UniProt Q13769)	1.53 ± 0.054	1.68 ± 0.11	2.01 ± 0.17	2.23 ± 0.28	2.52 ± 0.27	2.52 ± 0.29
UniProt Q86X83|Q86X83-2	1.01 ± 0.038	0.975 ± 0.011	0.963 ± 0.024	0.927 ± 0.022	0.956 ± 0.048	0.971 ± 0.021
FADD (UniProt Q13158)	1.1 ± 0.14	1.05 ± 0.05	1.06 ± 0.11	1.05 ± 0.046	1.06 ± 0.13	0.969 ± 0.11
UniProt Q16181|Q16181-2	0.891 ± 0.15	0.979 ± 0.023	0.9086 ± 0.0056	0.963 ± 0.076	0.957 ± 0.026	0.911 ± 0.046
PDCD11 (UniProt Q14690)	1.09 ± 0.092	1.14 ± 0.056	1.29 ± 0.062	1.5 ± 0.13	1.75 ± 0.073	2.06 ± 0.15
UniProt Q15036|Q15036-2	0.88 ± 0.17	0.835 ± 0.14	0.853 ± 0.15	0.808 ± 0.18	0.808 ± 0.12	0.849 ± 0.16
ZDHHC17 (UniProt Q8IUH5)	1.08 ± 0.056	0.997 ± 0.021	1.11 ± 0.082	1.02 ± 0.058	1.09 ± 0.063	1.08 ± 0.033
